For one experiment, the system named is XIP peptide (Xip251-270). Nature of the experiment: small-molecule binders of XIP peptide, primary screen, biochemical, small-molecule microarray, fluorescence 635/667 nm, 0.5 µg/mL protein (AID 1183). The settings on record: small-molecule microarray binding, fluorescence 635 nm; higher = more signal.
`COc1ccc(C(O)C2C=CC3C(=O)NC(=O)C3N2Nc2ccc(Cl)cc2Cl)c2ccccc12` (stereo not drawn): the composite z-score was 0.687.
On to `COc1ccc(C(=O)Nc2cccc(CN3C(=O)[C@]4(O[C@H](CC(=O)N5Cc6ccccc6C[C@H]5CO)[C@@H]([Si](C)(C)c5ccc(OC)cc5)[C@@H]4C)c4ccccc43)c2)cc1`, for which the composite z-score was determined as 0.697.
On to `C=CCNC(=O)[C@@H]1[C@H]2C(=O)O[C@H](c3ccccc3)[C@H](c3ccccc3)N2[C@H](c2ccc(OCCO)cc2)[C@@]12C(=O)Nc1ccc(C#CC3(O)CCCCCC3)cc12`, for which the composite z-score turned out to be 0.774.
Same read-out and setting: for `C=CC[C@]1(C(=O)NCC(O)CO)COC(c2ccc(OCCCO)cc2)=N1` (stereo partly drawn) the value was -1.45.
The same measure, in the same setting: the figure for `C=CCC(OC(C)=O)[C@@H]1[C@@H](N(Cc2ccc(-c3cccc(C(F)(F)F)c3)o2)C(=O)c2ccc(-c3ccccc3)cc2)c2cc(OCCCO)ccc2N1C(=O)c1ccc2ccccc2c1` (stereo partly drawn) is -0.378.
Still for that read-out and setting: the figure for `C=CC[C@@]1(C(=O)N(C)C)N=C(c2ccc(OCCCO)cc2)O[C@@H]1c1ccccc1CN=[N+]=[N-]` is 0.774.
As for `COc1ccc(C#Cc2ccc3c(c2)[C@]2(C(=O)N3)[C@H](C(=O)O)[C@H]3C(=O)O[C@H](c4ccccc4)[C@H](c4ccccc4)N3[C@@H]2c2ccccc2OCCO)cc1`, the composite z-score turned out to be 0.833.
Still for that read-out and setting: the figure for `COC(=O)[C@]1(CCC(=O)OC(C)(C)C)N=C(c2ccc(OCCCO)cc2)O[C@@H]1c1ccccc1N=[N+]=[N-]` is 0.633; for `CN1C(=O)C2C=CC(C(O)c3ccc(-c4ccccc4)s3)N(NC(=O)OC(C)(C)C)C2C1=O` (stereo not drawn) it is 0.912.
Same read-out and setting: the figure for `O=C1O[C@@H](c2ccccc2)[C@@H](c2ccccc2)N2[C@@H](c3ccc(OCCO)cc3)[C@]3(C(=O)Nc4ccc(C#CC5(O)CCCCCC5)cc43)[C@@H](C(=O)O)[C@H]12` is 0.688.
Consider `C=CCN1C(=O)[C@]2(O[C@H](CCn3cc([C@H](O)c4ccccc4)nn3)[C@@H]([Si](C)(C)c3ccc(OC)cc3)[C@@H]2C)c2cc(NC(=O)c3ccc(OC)cc3)ccc21`, for which the composite z-score worked out at 0.309.
Same read-out and setting: for `CC(C)N1C(=O)C[C@@](C(=O)NCCN2CCOCC2)(c2ccc([N+](=O)[O-])cc2)[C@H]1c1ccc(CO)cc1` the value was 0.634; for `COC(=O)[C@@]1(Cc2ccccc2)[C@H]2c3cc(C(=O)N(C)C)n(CCSC(=N)N)c3C[C@H]2CN1C(=O)c1ccccc1`, 0.903; for `CCCc1cc2c(n1CCc1ccc(Cl)cc1)C(C)C1CN(C(=O)c3ccccc3)C(C)(C(=O)OC)C21` (stereo not drawn), 0.201.
On the same count and under the same terms, the figure for `O=C1C=C(c2ccccc2)C(=O)C2=C1CC([C@H]1Oc3ccccc3S(=O)(=O)N3CCC[C@@H]13)=CC2` is -0.0733.
The same measure, in the same setting: for `CC(C)(C)N1CC=CC23O[C@@H]4C=CCCOC(=O)C4[C@H]2C(=O)N(CCCCCCO)[C@@H]3C1=O` (stereo partly drawn) the value was 0.202.
`O=C(NC1CC1)[C@@H]1c2ccccc2C(=O)N(Cc2cc(C(F)(F)F)cc(C(F)(F)F)c2)[C@H]1c1ccc(CO)cc1`: the composite z-score came out at 0.62.
The same measure, in the same setting: the figure for `C=CCC(OC(C)=O)[C@@H]1[C@@H](N(Cc2cccc3ccccc23)C(=O)c2ccc(-c3ccccc3)cc2)c2cc(OCCCO)ccc2N1C(=O)Cc1ccc2ccccc2c1` (stereo partly drawn) is -0.347; for `O=C1c2ccccc2[C@@]2(Cc3ccccc3N(Cc3ccccc3)C2=O)[C@H](c2ccc(CO)cc2)N1Cc1ccccc1Cl` it is 0.311; for `CC1CC/C=C\[C@H]2OC34C=CCN(C(C)(C)C)C(=O)[C@H]3N(CCCO)C(=O)[C@@H]4C2C(=O)O1` (stereo partly drawn) it is 0.774.
`O=C1C[C@@](C(=O)O)(c2ccc([N+](=O)[O-])cc2)[C@@H](c2ccc(CO)cc2)N1C1CCCCC1`: the composite z-score stood at 0.73.
Same read-out and setting: for `C=C(COC)/C(=C/C[C@H](OC(C)=O)c1ccccc1OCCO)c1cc(C(=O)OC)ccc1OC` the value was 0.788; for `CC(C)N1C(=O)c2ccccc2[C@](C)(C(=O)NCC(F)(F)F)[C@@H]1c1ccc(CO)cc1`, 0.464.

Test system in the next experiment: not listed separately
Nature of the experiment: Plasmodium falciparum growth inhibition, primary screen, strain 3D7, DAPI fluorescence, 100 nL (AID 1184).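 Also: parasites grown inside human red blood cells in medium with human serum.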 The settings on record: P. falciparum 3D7 growth, 3 d, higher = more signal.
On to `COc1ccc([Si](C)(C)[C@H]2[C@H](CC(=O)N3Cc4ccccc4C[C@H]3CO)O[C@@]3(C(=O)N(C)c4ccccc43)[C@@H]2C)cc1`, for which the z-score is -2.63.
The same measure, in the same setting: for `O=C1O[C@H](Cc2ccccc2)[C@@H]2[C@H]3C=CCCC=C3CN2[C@H]1Cc1ccc(O)cc1` the value was -0.947.
With `CCOc1cc(C(O)C2C=CC3C(=O)N(c4ccccc4)C(=O)C3N2Nc2ccccc2F)ccc1O` (stereo not drawn), the z-score is -0.0969.
The same measure, in the same setting: for `[N-]=[N+]=NCc1ccccc1[C@@H]1OC(c2ccc(OCCCO)cc2)=N[C@]1(Cc1ccccc1N=[N+]=[N-])C(=O)O` the value was -1.9; for `[N-]=[N+]=Nc1ccccc1C[C@@]1(C(=O)NCC(O)CO)N=C(c2ccc(OCCCO)cc2)O[C@@H]1c1ccccc1` (stereo partly drawn), -1.45.
Consider `C=CCC(OC(C)=O)[C@@H]1[C@@H](N(Cc2ccc(-c3cccc(C(F)(F)F)c3)o2)C(=O)Cc2ccc(F)cc2)c2cc(OCCCO)ccc2N1C(=O)Cc1ccc2ccccc2c1` (stereo partly drawn), for which the z-score was -0.328.
On the same count and under the same terms, the figure for `COc1cc(CO)cc(I)c1O[C@H]1C=C(C(=O)NCCO)C[C@@H]2O[C@H]12` is -1.41; for `CCCC=C(CCC)[C@@H](NC(=O)OCC(C)C)c1ccc(C(=O)OC)cc1` it is -0.102.
On the same count and under the same terms, for `COC(=O)[C@@]1(Cc2ccc(F)cc2)[C@H]2c3cc(C(=O)N(C)C)n(CCc4ccc(O)c(O)c4)c3C[C@H]2CN1C(=O)c1ccccc1` the value was 0.162; for `CC(C)=CCCC(C)=CC(O)C1C=CC2C(=O)NC(=O)C2N1Nc1ccc(Cl)cc1Cl` (stereo not drawn), 0.812.
Molecule `Cc1ccc(F)cc1S(=O)(=O)N[C@H]1CCN(Cc2ccc(OC(C)C)cc2)C1` returned a z-score of 0.646.
Consider `COCCOC(=O)N1C(=O)[C@@]2(c3cc(C#CCCO)ccc31)[C@H](c1ccccc1OCCO)N1[C@H](c3ccccc3)[C@H](c3ccccc3)OC(=O)[C@H]1[C@@H]2C(N)=O`, for which the z-score is -2.22.
Same read-out and setting: the figure for `COc1ccc(C(O)C2C=CC3C(=O)NC(=O)C3N2Nc2ccc(Cl)cc2Cl)c2ccccc12` (stereo not drawn) is -0.605; for `COc1ccc(C(=O)Nc2cccc(CN3C(=O)[C@]4(O[C@H](CC(=O)N5Cc6ccccc6C[C@H]5CO)[C@@H]([Si](C)(C)c5ccc(OC)cc5)[C@@H]4C)c4ccccc43)c2)cc1` it is -2.94.
Still for that read-out and setting: the figure for `C=CCNC(=O)[C@@H]1[C@H]2C(=O)O[C@H](c3ccccc3)[C@H](c3ccccc3)N2[C@H](c2ccc(OCCO)cc2)[C@@]12C(=O)Nc1ccc(C#CC3(O)CCCCCC3)cc12` is -1.73.
Same read-out and setting: for `C=CC[C@]1(C(=O)NCC(O)CO)COC(c2ccc(OCCCO)cc2)=N1` (stereo partly drawn) the value was 0.343.
Regarding `C=CCC(OC(C)=O)[C@@H]1[C@@H](N(Cc2ccc(-c3cccc(C(F)(F)F)c3)o2)C(=O)c2ccc(-c3ccccc3)cc2)c2cc(OCCCO)ccc2N1C(=O)c1ccc2ccccc2c1` (stereo partly drawn), the z-score is -1.26.
On the same count and under the same terms, the figure for `C=CC[C@@]1(C(=O)N(C)C)N=C(c2ccc(OCCCO)cc2)O[C@@H]1c1ccccc1CN=[N+]=[N-]` is -2.33; for `COc1ccc(C#Cc2ccc3c(c2)[C@]2(C(=O)N3)[C@H](C(=O)O)[C@H]3C(=O)O[C@H](c4ccccc4)[C@H](c4ccccc4)N3[C@@H]2c2ccccc2OCCO)cc1` it is -2.15; for `COC(=O)[C@]1(CCC(=O)OC(C)(C)C)N=C(c2ccc(OCCCO)cc2)O[C@@H]1c1ccccc1N=[N+]=[N-]` it is -1.98.
The same measure, in the same setting: the figure for `CN1C(=O)C2C=CC(C(O)c3ccc(-c4ccccc4)s3)N(NC(=O)OC(C)(C)C)C2C1=O` (stereo not drawn) is 0.428; for `O=C1O[C@@H](c2ccccc2)[C@@H](c2ccccc2)N2[C@@H](c3ccc(OCCO)cc3)[C@]3(C(=O)Nc4ccc(C#CC5(O)CCCCCC5)cc43)[C@@H](C(=O)O)[C@H]12` it is -0.0628.
The same measure, in the same setting: for `C=CCN1C(=O)[C@]2(O[C@H](CCn3cc([C@H](O)c4ccccc4)nn3)[C@@H]([Si](C)(C)c3ccc(OC)cc3)[C@@H]2C)c2cc(NC(=O)c3ccc(OC)cc3)ccc21` the value was -2.77.
As for `CC(C)N1C(=O)C[C@@](C(=O)NCCN2CCOCC2)(c2ccc([N+](=O)[O-])cc2)[C@H]1c1ccc(CO)cc1`, the z-score is 0.289.
Still for that read-out and setting: the figure for `COC(=O)[C@@]1(Cc2ccccc2)[C@H]2c3cc(C(=O)N(C)C)n(CCSC(=N)N)c3C[C@H]2CN1C(=O)c1ccccc1` is -0.118; for `CCCc1cc2c(n1CCc1ccc(Cl)cc1)C(C)C1CN(C(=O)c3ccccc3)C(C)(C(=O)OC)C21` (stereo not drawn) it is -1.18.
Same read-out and setting: the figure for `O=C1C=C(c2ccccc2)C(=O)C2=C1CC([C@H]1Oc3ccccc3S(=O)(=O)N3CCC[C@@H]13)=CC2` is -3.16.
Turning to `CC(C)(C)N1CC=CC23O[C@@H]4C=CCCOC(=O)C4[C@H]2C(=O)N(CCCCCCO)[C@@H]3C1=O` (stereo partly drawn), the z-score is -0.143.
On the same count and under the same terms, for `O=C(NC1CC1)[C@@H]1c2ccccc2C(=O)N(Cc2cc(C(F)(F)F)cc(C(F)(F)F)c2)[C@H]1c1ccc(CO)cc1` the value was -1.54; for `C=CCC(OC(C)=O)[C@@H]1[C@@H](N(Cc2cccc3ccccc23)C(=O)c2ccc(-c3ccccc3)cc2)c2cc(OCCCO)ccc2N1C(=O)Cc1ccc2ccccc2c1` (stereo partly drawn), 0.0788.
The same measure, in the same setting: the figure for `O=C1c2ccccc2[C@@]2(Cc3ccccc3N(Cc3ccccc3)C2=O)[C@H](c2ccc(CO)cc2)N1Cc1ccccc1Cl` is 0.689; for `CC1CC/C=C\[C@H]2OC34C=CCN(C(C)(C)C)C(=O)[C@H]3N(CCCO)C(=O)[C@@H]4C2C(=O)O1` (stereo partly drawn) it is 0.428.
Still for that read-out and setting: the figure for `O=C1C[C@@](C(=O)O)(c2ccc([N+](=O)[O-])cc2)[C@@H](c2ccc(CO)cc2)N1C1CCCCC1` is -1.13; for `C=C(COC)/C(=C/C[C@H](OC(C)=O)c1ccccc1OCCO)c1cc(C(=O)OC)ccc1OC` it is -2.75; for `CC(C)N1C(=O)c2ccccc2[C@](C)(C(=O)NCC(F)(F)F)[C@@H]1c1ccc(CO)cc1` it is -0.805.
